The record followed here is PubChem BioAssay (NCI).

Molecules are shown by their SMILES. Several values for one entry are separate records, joined by “and”; a condition that tells them apart may be missing. Equal values may be shown once. About 79,000 compounds went through this panel and 15% of them were active in at least one assay; those are over-represented in the sample as a whole. More than one record can exist for a structure, and the calls need not agree. Activity calls are given as the source filed them. Cut-off read from the data, not from the text of the source: active = growth inhibition above about 70%; inactive = the rest.

A short description of experiment [1]: NCI Yeast Anticancer Drug Screen. Data for the rad50 strain (AID 155).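 Note: 0% = growth of vehicle-only cultures of the same strain.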 Conditions: S. cerevisiae rad50 strain growth inhibition, stronger effect = higher value. In short, it runs like this:
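Growth of the mutant yeast was measured after compound exposure and referenced to vehicle-treated cultures.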

Experiment [2] in a line: NCI Yeast Anticancer Drug Screen. Data for the mec2-1 strain (AID 157). Conditions: S. cerevisiae mec2-1 strain, stronger effect = higher value. In short, it runs like this:
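Readout is yeast growth inhibition, normalised to vehicle-treated controls, in the mec2-1 strain exposed to compound.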

Experiment [3] in a line: NCI Yeast Anticancer Drug Screen. Data for the sgs1 mgt1 strain (AID 161).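 Note: 0% = growth of cultures given vehicle only.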 Conditions: S. cerevisiae sgs1 mgt1 strain, stronger effect = higher value. In short, it runs like this: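 Growth of a repair-deficient yeast mutant was monitored after compound treatment and expressed as inhibition relative to vehicle-treated cultures.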
Experiment [4] is described as follows: NCI Yeast Anticancer Drug Screen. Data for the cln2 rad14 strain (AID 165).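 Note: 0% = growth equal to vehicle treated cultures.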 Conditions: S. cerevisiae cln2 rad14 strain, stronger effect = higher value. In short, it runs like this: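 Relative to vehicle controls, growth inhibition of compound-treated cln2 rad14 yeast was recorded.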
The nature of experiment [5]: NCI Yeast Anticancer Drug Screen. Data for the bub3 strain (AID 167). Conditions: S. cerevisiae bub3 mutant strain, stronger effect = higher value. In short, it runs like this:
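Whole-cell yeast assay. The mutant strain was incubated with compounds, and growth inhibition was determined by comparison with vehicle-treated cells.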

A short description of experiment [6]: NCI Yeast Anticancer Drug Screen. Data for the mlh1 rad18 strain (AID 175). Conditions: S. cerevisiae mlh1 rad18 strain growth inhibition, stronger effect = higher value. The essentials: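 Test agents were incubated with a yeast strain of defined genotype (DNA damage repair defect). Inhibition of growth was derived by comparison with vehicle-exposed cultures.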
Where [7] appears, read: at 5.0 µM (retest, dose inferred, filed as 0.5).
Setting [8] is: at 50.0 µM (retest, dose inferred, filed as 5.0).

For the molecule `CC(=O)OC(OC(C)=O)c1c2ccccc2cc2ccccc12`, the growth inhibition was 36% (inactive) in experiment [1] (setting [7]); 97% (active) in experiment [1] (setting [8]); 89.3% (active) in experiment [1] (at 50.0 µM); 15% (inactive) in experiment [2] (setting [7]); 96% (active) in experiment [2] (setting [8]); 93.2% (active) in experiment [2] (at 50.0 µM). For the same molecule, the growth inhibition in experiment [3] (setting [7]) is 27% (inactive); in experiment [3] (setting [8]), 97% (active); in experiment [3] (at 50.0 µM) it was 88.9% (active); in experiment [4] (setting [7]), 14% (inactive); in experiment [4] (setting [8]), 92% (active); in experiment [4] (at 50.0 µM), 91.1% (active). For the same molecule, the growth inhibition in experiment [5] (setting [7]) was 8% (inactive); in experiment [5] (setting [8]), 97% (active); in experiment [5] (at 50.0 µM), 85.5% (active); in experiment [6] (setting [7]), 23% (inactive); in experiment [6] (setting [8]), 97% (active); in experiment [6] (at 50.0 µM), 85.7% (active).
With `CC(=O)c1ccc(N)cc1`, the growth inhibition in experiment [1] (setting [7]) was 35% (inactive); in experiment [1] (setting [8]), 73% (active); in experiment [1] (at 50.0 µM), 7.3% (inactive); in experiment [2] (setting [7]), 50% (inactive); in experiment [2] (setting [8]), 100% (active); in experiment [2] (at 50.0 µM), 15.3% (inactive). Moreover, the growth inhibition in experiment [3] (setting [7]) is 7% (inactive); in experiment [3] (setting [8]) it was 52% (inactive); in experiment [3] (at 50.0 µM), 26.8% (inactive); in experiment [4] (setting [7]), 12% (inactive); in experiment [4] (setting [8]), 39% (inactive); in experiment [4] (at 50.0 µM), -1.3% (inactive). Besides, the growth inhibition in experiment [5] (setting [7]) is 30% (inactive); in experiment [5] (setting [8]) it was 99% (active); in experiment [5] (at 50.0 µM), -2.8% (inactive); in experiment [6] (setting [7]), 62% (inactive); in experiment [6] (setting [8]) it was 96% (active); in experiment [6] (at 50.0 µM) it was 20.1% (inactive).
`Nc1cc(F)c2c(c1)Cc1ccccc1-2`: the growth inhibition in experiment [1] (setting [7]) was 1% (inactive); in experiment [1] (setting [8]), 95% (active); in experiment [1] (at 50.0 µM) it was 84.3% (active); in experiment [2] (setting [7]) it was -3% (inactive); in experiment [2] (setting [8]), 60% (inactive); in experiment [2] (at 50.0 µM), 39.2% (inactive). Further, the growth inhibition was -6% (inactive) in experiment [3] (setting [7]); 84% (active) in experiment [3] (setting [8]); 82.7% (active) in experiment [3] (at 50.0 µM); 8% (inactive) in experiment [4] (setting [7]); 32% (inactive) in experiment [4] (setting [8]); 23.7% (inactive) in experiment [4] (at 50.0 µM). In addition, the growth inhibition is 9% (inactive) in experiment [5] (setting [7]); 92% (active) in experiment [5] (setting [8]); 71% (active) in experiment [5] (at 50.0 µM); 12% (inactive) in experiment [6] (setting [7]); 97% (active) in experiment [6] (setting [8]); 58.1% (inactive) in experiment [6] (at 50.0 µM).
In the case of `O=[N+]([O-])c1ccc(OCCN(Cc2ccccc2)Cc2ccccc2)c([N+](=O)[O-])c1`, the growth inhibition in experiment [1] (setting [7]) is 3% (inactive); in experiment [1] (setting [8]), 70% (active); in experiment [1] (at 50.0 µM) it was 71.5% (active); in experiment [2] (setting [7]) it was 3% (inactive); in experiment [2] (setting [8]) it was 38% (inactive); in experiment [2] (at 50.0 µM), 59.2% (inactive). For the same molecule, the growth inhibition in experiment [3] (setting [7]) was -11% (inactive); in experiment [3] (setting [8]) it was 61% (inactive); in experiment [3] (at 50.0 µM) it was 60.4% (inactive); in experiment [4] (setting [7]), 4% (inactive); in experiment [4] (setting [8]), 24% (inactive); in experiment [4] (at 50.0 µM) it was 34.1% (inactive). The growth inhibition is 3% (inactive) in experiment [5] (setting [7]); 54% (inactive) in experiment [5] (setting [8]); 71.5% (active) in experiment [5] (at 50.0 µM); 5% (inactive) in experiment [6] (setting [7]); 58% (inactive) in experiment [6] (setting [8]); 74.8% (active) in experiment [6] (at 50.0 µM).
On to `O=C(/C(=C\c1ccc(Cl)c(Cl)c1)c1ccccc1)c1ccc(O)cc1`, for which the growth inhibition was 51% (inactive) in experiment [1] (setting [7]); 91% (active) in experiment [1] (setting [8]); 94% (active) in experiment [1] (at 50.0 µM); 39% (inactive) in experiment [2] (setting [7]); 95% (active) in experiment [2] (setting [8]); 93.9% (active) in experiment [2] (at 50.0 µM). The growth inhibition was 48% (inactive) in experiment [3] (setting [7]); 93% (active) in experiment [3] (setting [8]); 94.1% (active) in experiment [3] (at 50.0 µM); 42% (inactive) in experiment [4] (setting [7]); 93% (active) in experiment [4] (setting [8]); 92.2% (active) in experiment [4] (at 50.0 µM). Also, the growth inhibition in experiment [5] (setting [7]) was 43% (inactive); in experiment [5] (setting [8]) it was 94% (active); in experiment [5] (at 50.0 µM), 91.8% (active); in experiment [6] (setting [7]), 54% (inactive); in experiment [6] (setting [8]), 92% (active); in experiment [6] (at 50.0 µM) it was 93.2% (active).
In the case of `CCOC(=O)/C(=C/c1ccc(OC)c(OC)c1)C(=O)c1ccccc1`, the growth inhibition in experiment [1] (setting [7]) is 12% (inactive); in experiment [1] (setting [8]), 49% (inactive); in experiment [1] (at 50.0 µM), 74.7% (active); in experiment [2] (setting [7]), -19% (inactive); in experiment [2] (setting [8]), 66% (inactive); in experiment [2] (at 50.0 µM) it was 68% (inactive). For the same molecule, the growth inhibition in experiment [3] (setting [7]) is 2% (inactive); in experiment [3] (setting [8]) it was 65% (inactive); in experiment [3] (at 50.0 µM) it was 64.7% (inactive); in experiment [4] (setting [7]) it was 27% (inactive); in experiment [4] (setting [8]), 71% (active); in experiment [4] (at 50.0 µM), 72.5% (active). Also, the growth inhibition is 27% (inactive) in experiment [5] (setting [7]); 92% (active) in experiment [5] (setting [8]); 78.4% (active) in experiment [5] (at 50.0 µM); -7% (inactive) in experiment [6] (setting [7]); 80% (active) in experiment [6] (setting [8]); 56.5% (inactive) in experiment [6] (at 50.0 µM).
For the molecule `c1cc2c3c(c1)ccc1cccc(c13)COC2`, the growth inhibition in experiment [1] (setting [7]) is -21% (inactive) and -2% (inactive); in experiment [1] (setting [8]), 10% (inactive) and 85% (active); in experiment [1] (at 50.0 µM) it was 86.3% (active) and 98% (active); in experiment [2] (setting [7]), -6% (inactive) and 9% (inactive); in experiment [2] (setting [8]), -8% (inactive) and 75% (active); in experiment [2] (at 50.0 µM), 51.1% (inactive) and 96.7% (active). Also, the growth inhibition in experiment [3] (setting [7]) was -4% (inactive) and -10% (inactive); in experiment [3] (setting [8]), 20% (inactive) and 58% (inactive); in experiment [3] (at 50.0 µM), 47.5% (inactive) and 95.8% (active); in experiment [4] (setting [7]), -42% (inactive) and 4% (inactive); in experiment [4] (setting [8]), -7% (inactive) and 27% (inactive); in experiment [4] (at 50.0 µM), 69.2% (inactive) and 96.5% (active). Further, the growth inhibition was -13% (inactive) and -12% (inactive) in experiment [5] (setting [7]); 10% (inactive) and 65% (inactive) in experiment [5] (setting [8]); 88.2% (active) and 94.9% (active) in experiment [5] (at 50.0 µM); -19% (inactive) and -11% (inactive) in experiment [6] (setting [7]); 9% (inactive) and 89% (active) in experiment [6] (setting [8]); 56.5% (inactive) and 98.2% (active) in experiment [6] (at 50.0 µM).
